For some of these results: Results with a measured potency or affinity are listed apart.

Design in all cases: scale not given: direction of the effect not stated beside the values
For assay [1], the target named is Protein translocase subunit SecA (Escherichia coli (strain K12)) (UniProt P10408). Put plainly: Assay to Identify E. coli SecA ATPase Inhibitors. The format is functional. The note with it: 30 µM.
Assay [2] concerns the target T1, Ubiquitin-activating enzyme e1, putative (Leishmania donovani (strain BPK282A1)) (UniProt E9BSI1).
T1 sequence (whole entry): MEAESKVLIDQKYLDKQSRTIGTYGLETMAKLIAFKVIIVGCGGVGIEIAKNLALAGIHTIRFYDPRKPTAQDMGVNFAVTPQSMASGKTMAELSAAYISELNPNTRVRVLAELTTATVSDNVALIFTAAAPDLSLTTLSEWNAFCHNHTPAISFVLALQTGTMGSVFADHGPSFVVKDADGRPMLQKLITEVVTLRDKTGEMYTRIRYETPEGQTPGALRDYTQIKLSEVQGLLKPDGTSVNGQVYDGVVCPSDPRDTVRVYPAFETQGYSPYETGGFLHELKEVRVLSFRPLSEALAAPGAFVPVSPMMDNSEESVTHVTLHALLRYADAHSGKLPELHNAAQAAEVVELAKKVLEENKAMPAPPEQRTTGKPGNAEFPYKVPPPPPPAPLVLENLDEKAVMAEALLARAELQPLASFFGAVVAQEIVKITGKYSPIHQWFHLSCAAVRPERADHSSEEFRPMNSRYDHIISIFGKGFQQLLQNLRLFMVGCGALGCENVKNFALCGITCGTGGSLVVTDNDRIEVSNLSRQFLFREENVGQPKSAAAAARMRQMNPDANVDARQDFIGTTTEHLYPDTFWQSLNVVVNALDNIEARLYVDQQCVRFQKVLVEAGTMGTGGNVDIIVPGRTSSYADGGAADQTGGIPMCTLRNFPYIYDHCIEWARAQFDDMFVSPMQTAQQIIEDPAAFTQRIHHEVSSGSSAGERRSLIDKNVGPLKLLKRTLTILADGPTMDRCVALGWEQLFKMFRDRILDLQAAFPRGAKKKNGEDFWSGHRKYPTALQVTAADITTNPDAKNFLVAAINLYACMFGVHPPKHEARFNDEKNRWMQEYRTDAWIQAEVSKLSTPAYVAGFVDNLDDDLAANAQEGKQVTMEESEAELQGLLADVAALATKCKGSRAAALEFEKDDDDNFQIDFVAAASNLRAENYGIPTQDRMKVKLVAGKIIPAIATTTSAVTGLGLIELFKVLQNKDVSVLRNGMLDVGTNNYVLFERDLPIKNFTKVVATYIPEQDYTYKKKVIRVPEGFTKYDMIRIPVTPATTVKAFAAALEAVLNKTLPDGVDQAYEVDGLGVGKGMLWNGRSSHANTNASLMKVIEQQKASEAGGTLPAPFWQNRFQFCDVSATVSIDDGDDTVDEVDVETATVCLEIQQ
The assay is described as follows: Leishmania donovani Ubiquitin Activating Enzyme (LdE1). The format is functional. As to conditions: 30 µM.

For assay [3], the target named is AMP-activated protein kinase, AMPK (Homo sapiens) (UniProt P54646+O43741+P54619+Q9UGJ0+Q9Y478+Q13131+Q9UGI9). Put plainly: AMP-dependent Kinase enzyme assay. An in vitro enzyme assay that detects ADP turnover that is directly proportional to AMPK activity. This uses naive AMPK that is activated during the assay with MK-8722. Format: functional. The note with it: 30 µM.

Assay [4] deals with Sialic acid-binding Ig-like lectin 9 (Homo sapiens) (UniProt Q9Y336). The assay is described as follows: Hs-Siglec9 ALPHAscreen SOP 20170721. As to conditions: 10 µM.
Another assay concerns Trypanosoma cruzi. Put plainly: Trypanosoma cruzi phosphomannomutase and mannose-1-phosphate guanylyltransferase assay. Format: functional. As to conditions: 10 µM.
For assay [5], the target named is T2, Arginase-2, mitochondrial (Homo sapiens) (UniProt P78540).
T2 sequence (whole entry): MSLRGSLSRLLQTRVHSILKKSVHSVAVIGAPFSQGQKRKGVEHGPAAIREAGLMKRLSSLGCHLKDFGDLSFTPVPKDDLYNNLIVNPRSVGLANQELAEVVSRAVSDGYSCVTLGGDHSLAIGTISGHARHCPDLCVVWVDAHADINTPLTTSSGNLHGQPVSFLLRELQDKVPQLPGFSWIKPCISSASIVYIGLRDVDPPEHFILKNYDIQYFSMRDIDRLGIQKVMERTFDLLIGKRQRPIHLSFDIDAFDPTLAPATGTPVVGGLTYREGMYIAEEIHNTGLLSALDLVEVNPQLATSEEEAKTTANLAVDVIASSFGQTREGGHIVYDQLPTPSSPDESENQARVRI
Put plainly: in vitro enzyme assay to detect the production of urea directly proportional to the activity of Arginase II. Further: in the data most compounds retested in dose-response had high values. Format: functional. The note with it: 33.3 µM.

The target of assay [6] is T3, Proteasome subunit beta (Trypanosoma cruzi) (UniProt O96673).
T3 sequence (whole entry): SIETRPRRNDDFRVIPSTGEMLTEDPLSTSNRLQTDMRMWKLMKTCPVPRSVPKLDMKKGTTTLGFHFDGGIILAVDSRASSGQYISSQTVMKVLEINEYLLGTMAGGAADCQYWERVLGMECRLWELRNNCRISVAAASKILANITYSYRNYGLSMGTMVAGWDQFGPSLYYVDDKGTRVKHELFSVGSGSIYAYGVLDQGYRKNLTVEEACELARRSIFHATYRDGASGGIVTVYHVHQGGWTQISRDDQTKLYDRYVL
The assay is described as follows: Trypanosoma cruzi proteasome chymotrypsin-like activity (TcProtChymo) assay. Further: in the data most compounds retested in dose-response had high values. As to conditions: 9.37 µM. The format is functional.

For the next assay, the species on record is Homo sapiens. The assay is described as follows: To identify inhibition of the IFN signalling (Jak-Stat) pathway via expression of an eGFP reporter gene under the control of an IFN-stimulated response element (ISRE) containing MxA promoter. The format is functional. The note with it: 30 µM. In general terms: In a reporter assay the amount or activity of a reporter protein is the signal.

In assay [7] the target is T4, Tyrosyl-tRNA synthetase, putative (Trypanosoma cruzi (strain CL Brener)) (UniProt Q4DSP6).
T4 sequence (whole entry): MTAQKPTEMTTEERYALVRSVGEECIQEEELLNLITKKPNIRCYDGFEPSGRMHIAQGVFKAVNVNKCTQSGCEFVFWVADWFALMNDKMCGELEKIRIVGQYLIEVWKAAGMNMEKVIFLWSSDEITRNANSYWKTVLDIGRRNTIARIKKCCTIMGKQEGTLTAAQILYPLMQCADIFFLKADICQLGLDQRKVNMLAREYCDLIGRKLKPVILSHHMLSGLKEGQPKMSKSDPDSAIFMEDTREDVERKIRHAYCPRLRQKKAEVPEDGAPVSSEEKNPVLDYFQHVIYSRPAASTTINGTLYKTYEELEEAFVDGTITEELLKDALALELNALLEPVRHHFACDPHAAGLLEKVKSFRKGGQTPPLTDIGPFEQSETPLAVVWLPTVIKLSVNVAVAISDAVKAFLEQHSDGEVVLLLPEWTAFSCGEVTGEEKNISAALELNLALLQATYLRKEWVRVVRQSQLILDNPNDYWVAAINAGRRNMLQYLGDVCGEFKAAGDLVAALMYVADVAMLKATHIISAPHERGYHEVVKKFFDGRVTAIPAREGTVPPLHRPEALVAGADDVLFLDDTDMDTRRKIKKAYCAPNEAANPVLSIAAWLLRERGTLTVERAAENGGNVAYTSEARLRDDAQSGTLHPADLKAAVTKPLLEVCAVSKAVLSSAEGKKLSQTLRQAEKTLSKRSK
Put plainly: Trypanosoma cruzi tyrosyl tRNA synthetase (TcYRS) _High Tyrosine SOP. Further: in the data most compounds retested in dose-response had high values. The format is functional. The note with it: 30 µM.

In assay [8] the target is T4, Tyrosyl-tRNA synthetase, putative (Trypanosoma cruzi (strain CL Brener)). Put plainly: Trypanosoma cruzi tyrosyl tRNA synthetase (TcYRS) SOP. Format: functional. The note with it: 30 µM.
The target in assay [9] is Chromo domain-containing protein 1 (Saccharomyces cerevisiae (strain ATCC 204508 / S288c) (Baker's yeast)) (UniProt P32657). Put plainly: ScCHD-1 Enzyme Inhibition Assay. Further: in the data most compounds retested in dose-response had high values. Format: functional. As to conditions: 30 µM.
Chain of Chromo domain-containing protein 1 (Saccharomyces cerevisiae (strain ATCC 204508 / S288c) (Baker's yeast)) (P32657 whole entry, the tested form may be a part): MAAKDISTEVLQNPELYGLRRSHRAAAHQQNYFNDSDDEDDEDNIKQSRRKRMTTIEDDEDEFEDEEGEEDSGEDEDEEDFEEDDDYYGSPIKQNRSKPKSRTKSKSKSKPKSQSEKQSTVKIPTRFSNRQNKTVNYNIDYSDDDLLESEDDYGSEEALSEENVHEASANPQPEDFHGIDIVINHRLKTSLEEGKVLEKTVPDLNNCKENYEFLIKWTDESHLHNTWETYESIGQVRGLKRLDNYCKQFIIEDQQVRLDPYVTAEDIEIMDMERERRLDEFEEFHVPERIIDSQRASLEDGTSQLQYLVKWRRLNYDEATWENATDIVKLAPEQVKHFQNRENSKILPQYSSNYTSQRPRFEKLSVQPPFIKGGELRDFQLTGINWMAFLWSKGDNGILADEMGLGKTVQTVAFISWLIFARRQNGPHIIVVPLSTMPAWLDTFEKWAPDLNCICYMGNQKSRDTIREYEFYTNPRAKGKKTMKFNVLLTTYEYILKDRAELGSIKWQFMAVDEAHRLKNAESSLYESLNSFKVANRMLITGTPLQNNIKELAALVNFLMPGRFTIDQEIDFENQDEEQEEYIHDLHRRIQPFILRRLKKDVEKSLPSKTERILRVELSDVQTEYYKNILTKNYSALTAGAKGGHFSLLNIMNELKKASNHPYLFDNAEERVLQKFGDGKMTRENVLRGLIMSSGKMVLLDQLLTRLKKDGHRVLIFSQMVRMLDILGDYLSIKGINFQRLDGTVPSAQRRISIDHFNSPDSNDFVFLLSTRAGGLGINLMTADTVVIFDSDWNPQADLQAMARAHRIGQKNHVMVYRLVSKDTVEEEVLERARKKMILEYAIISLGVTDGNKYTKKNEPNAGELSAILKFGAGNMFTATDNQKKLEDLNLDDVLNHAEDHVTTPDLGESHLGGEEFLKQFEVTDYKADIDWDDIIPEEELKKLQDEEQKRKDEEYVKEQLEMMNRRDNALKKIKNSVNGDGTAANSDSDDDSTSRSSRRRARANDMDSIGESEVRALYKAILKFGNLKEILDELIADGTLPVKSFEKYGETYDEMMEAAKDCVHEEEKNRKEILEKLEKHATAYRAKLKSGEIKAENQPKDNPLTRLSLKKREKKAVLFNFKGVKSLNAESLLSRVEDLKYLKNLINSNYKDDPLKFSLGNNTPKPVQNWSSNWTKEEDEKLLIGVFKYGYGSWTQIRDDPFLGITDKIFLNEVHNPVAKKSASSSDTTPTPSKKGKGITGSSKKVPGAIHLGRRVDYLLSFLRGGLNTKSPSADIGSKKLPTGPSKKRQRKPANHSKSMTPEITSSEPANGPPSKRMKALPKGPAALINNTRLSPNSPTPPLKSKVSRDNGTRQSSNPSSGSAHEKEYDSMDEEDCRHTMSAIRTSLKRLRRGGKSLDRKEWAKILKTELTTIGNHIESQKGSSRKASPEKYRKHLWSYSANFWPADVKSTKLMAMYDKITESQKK

Chain of Sialic acid-binding Ig-like lectin 9 (Homo sapiens) (Q9Y336 whole entry): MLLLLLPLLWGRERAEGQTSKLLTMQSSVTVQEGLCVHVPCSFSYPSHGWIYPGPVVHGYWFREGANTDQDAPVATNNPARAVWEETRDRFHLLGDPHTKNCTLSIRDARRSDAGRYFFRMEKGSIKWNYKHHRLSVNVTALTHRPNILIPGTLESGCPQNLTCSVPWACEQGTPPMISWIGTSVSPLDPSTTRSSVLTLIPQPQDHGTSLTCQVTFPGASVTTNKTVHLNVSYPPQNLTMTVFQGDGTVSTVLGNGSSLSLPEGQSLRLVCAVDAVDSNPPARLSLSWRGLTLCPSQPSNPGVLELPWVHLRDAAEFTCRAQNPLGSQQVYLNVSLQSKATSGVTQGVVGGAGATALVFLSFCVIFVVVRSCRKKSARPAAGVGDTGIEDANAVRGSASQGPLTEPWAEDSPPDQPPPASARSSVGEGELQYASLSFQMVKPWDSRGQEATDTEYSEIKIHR
Chain of Protein translocase subunit SecA (Escherichia coli (strain K12)) (P10408 whole entry): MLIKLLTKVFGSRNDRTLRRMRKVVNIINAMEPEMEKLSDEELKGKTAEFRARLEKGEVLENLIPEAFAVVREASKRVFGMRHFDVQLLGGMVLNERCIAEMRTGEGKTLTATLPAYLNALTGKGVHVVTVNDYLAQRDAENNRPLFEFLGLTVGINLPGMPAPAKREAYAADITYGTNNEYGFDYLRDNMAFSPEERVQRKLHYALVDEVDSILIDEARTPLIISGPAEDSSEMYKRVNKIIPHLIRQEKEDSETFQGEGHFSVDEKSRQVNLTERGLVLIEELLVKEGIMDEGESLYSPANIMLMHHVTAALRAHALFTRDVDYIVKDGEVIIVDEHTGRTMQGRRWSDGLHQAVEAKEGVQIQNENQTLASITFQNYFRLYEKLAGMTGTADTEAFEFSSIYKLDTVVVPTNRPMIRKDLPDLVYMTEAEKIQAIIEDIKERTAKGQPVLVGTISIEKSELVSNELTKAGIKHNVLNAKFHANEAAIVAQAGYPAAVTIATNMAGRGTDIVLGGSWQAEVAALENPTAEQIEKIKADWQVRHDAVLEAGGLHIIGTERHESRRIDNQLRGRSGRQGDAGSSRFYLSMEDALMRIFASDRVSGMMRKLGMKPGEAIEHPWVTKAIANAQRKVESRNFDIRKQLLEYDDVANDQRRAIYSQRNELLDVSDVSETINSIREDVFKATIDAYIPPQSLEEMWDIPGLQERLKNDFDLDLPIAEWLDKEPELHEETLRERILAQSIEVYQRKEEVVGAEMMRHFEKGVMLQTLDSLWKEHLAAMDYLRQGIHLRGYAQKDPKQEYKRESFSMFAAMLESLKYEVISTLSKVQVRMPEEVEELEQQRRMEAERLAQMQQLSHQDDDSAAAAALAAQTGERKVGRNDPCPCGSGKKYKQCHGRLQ

Regarding `CC(C)OCC(=O)N1CCCN(Cc2ccc(C#N)cc2)CC1`, the Percent Effect in assay [1] was -2.63%; in assay [2] it was 13.2%; in [3], 4.09%; in assay [4], 11.3%; in the assay with Trypanosoma cruzi, 0.94%; in assay [5] it was 2.68%. Besides, the Percent Effect in assay [6] is 10.2%; in the assay listed under Homo sapiens, -2.84%; in assay [7] it was 8.33%; in [8] it was 17.1%; in [9], -8.3%.

Turning to `CCN1CCN(S(=O)(=O)c2cc(C)c(Cl)cc2Cl)CC1`, the Percent Effect is -6.87% in assay [1]; -2.6% in [2]; 4.8% in assay [3]; 4.35% in [4]; -2.85% in the assay with Trypanosoma cruzi; 1.38% in [5]. Moreover, the Percent Effect is -0.166% in [6]; 13.9% in the assay filed under Homo sapiens; -3.23% in assay [7]; -6.17% in assay [8]; 4.8% in assay [9].

As to `CCn1ccnc1CN1CCN(C(C)C(=O)N2CCC(C)CC2)CC1` (stereo not drawn), the Percent Effect was -2.02% in [1]; 2.7% in [2]; -8.85% in [3]; 9.21% in [4]; 2.88% in the assay on Trypanosoma cruzi; -3.14% in assay [5]. Also, the Percent Effect in assay [6] was 15.4%; in the assay listed under Homo sapiens, 11%; in assay [7] it was 3.96%; in assay [8], 11%; in [9] it was -4.46%.

Turning to `O=C(c1ccc[nH]1)N1CCn2cc(CN3CCCC3)nc2C1`, the Percent Effect in assay [1] is -5.65%; in [2] it was 0%; in assay [3] it was 7.25%; in assay [4], -0.683%; with Trypanosoma cruzi, -3.35%; in assay [5], -0.699%. The Percent Effect in [6] is 9.07%; in the assay listed under Homo sapiens, 8.62%; in [7] it was 1.06%; in assay [8], 3.85%; in [9], -0.931%.

Regarding `CCS(=O)(=O)CC(=O)NC(c1ccccc1)C1CCCCC1` (stereo not drawn), the Percent Effect is -6.35% in [1]; 2.63% in assay [2]; 9.57% in assay [3]; -0.679% in assay [4]; 3.41% in the assay with Trypanosoma cruzi; -17.8% in assay [5]. The Percent Effect in assay [6] was 21.6%; in the assay listed under Homo sapiens, -15.8%; in [7] it was 4.25%; in assay [8] it was 7.79%; in assay [9], -3.43%.

Take `Cn1ccc(C(=O)N2CCC[C@]3(C[C@@H](OCc4ccccn4)CO3)C2)n1`: the Percent Effect in assay [1] was -3.65%; in assay [2] it was 13.5%; in [3], 2.83%; in assay [4] it was -1.64%; with Trypanosoma cruzi it was -2.64%; in assay [5], 8.6%. Further, the Percent Effect was 15.1% in assay [6]; 2.73% in the assay filed under Homo sapiens; 8.65% in [7]; 17.9% in assay [8]; -1.5% in assay [9].

Take `O=C(c1cccn1Cc1cccs1)N1CCCC1Cn1cccn1` (stereo not drawn): the Percent Effect in [1] was -1.97%; in assay [2], -23.7%; in assay [3], -2.11%; in assay [4] it was 10.5%; with Trypanosoma cruzi, 8.68%; in assay [5] it was -4.68%. Also, the Percent Effect is 8.38% in assay [6]; -4.07% in the assay filed under Homo sapiens; 0.493% in assay [7]; 6.17% in [8]; 3.37% in [9].

With `CC(OCC1CC1)C(=O)N1CCCN(Cc2nccn2C)CC1` (stereo not drawn), the Percent Effect is 0.276% in assay [1]; 13.9% in assay [2]; -2.47% in [3]; -3.62% in assay [4]; -5.64% in the assay with Trypanosoma cruzi; 1.07% in [5]. The Percent Effect in assay [6] was 19.4%; in the assay listed under Homo sapiens, 10.6%; in assay [7], 3.12%; in assay [8], 7.59%; in assay [9], -24.1%.

The values are drawn from ChEMBL document CHEMBL3988442, “University of Dundee, Small-Polar-MMV Screening Library” (2021).
